Assay results: PubChem BioAssay (NCATS)
Inconclusive results are not listed. The source made the active and inactive calls. The call rests on the fitted dose curve; in most records, active means well fitted curve in the direction sought with a large enough effect; inconclusive means small, poorly fitted or top-dose-only effect, or another doubt; inactive means no such curve, though single readings can be large; an effect the other way counts as inactive or inconclusive.

Key:
[1] = Cell Viability - LYMP1-003 - Assay at 40 hr (AID 964); further: series mostly up to about 92 µM; nearly all actives have a fitted effect of over 60% in size
How it was run: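 LYMP1-003 human lymphoblastoid cells, 2500/well, preincubated 5 h at 37 C, then treated with compound for 40 h at 37 C. Intracellular ATP read by CellTiter-Glo luminescence after 30 min at room temperature; AC50 from Hill-equation fits.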

[2] = Cell Viability - LYMP2-003 (AID 965);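 further: cells exposed to compounds for 24 h before reading; nearly all actives have a fitted effect of over 50% in size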
How it was run: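 Seed 2500 lymphoblastoid cells/well; incubate 5 hr, 37 C; add compounds; incubate 24 hr, 37 C; add CellTiter-Glo, 30 min RT; read luminescence. AC50 from Hill fit.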

[3] = Cell Viability - LYMP2-004 (AID 966); further: nearly all actives have a fitted effect of over 65% in size
How it was run: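 Lymphoblastoid LYMP2-004 cells, 2500 per well, were preincubated for 5 hr and then treated with compound for 24 h at 37 C in complete medium. Viability was read as cellular ATP by CellTiter-Glo luminescence, and AC50 values were taken from Hill fits to concentration-response data.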

[4] = Cell Viability - LYMP2-005 (AID 967); further: series mostly up to about 92 µM
How it was run: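 Acute cytotoxicity is scored as a concentration-dependent drop in intracellular ATP in human lymphoblastoid LYMP2-005 cells after 24 h compound treatment. ATP is quantified by luciferase luminescence, and AC50 is derived by Hill-equation modelling.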

[5] = Cell Viability - LYMP2-009 (AID 968); further: series mostly up to about 92 µM; nearly all actives have a fitted effect of over 55% in size
[6] = Cell Viability - LYMP2-011 (AID 969); further: nearly all actives have a fitted effect of over 60% in size
How it was run: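 2500 cells/well in complete medium, compound-treated 24 h at 37 C. Viability read as intracellular ATP by CellTiter-Glo luminescence after 30 min at room temperature. AC50 from Hill fits of qHTS concentration-response data.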

[7] = Cell Viability - LYMP2-013 (AID 970); further: series mostly up to about 92 µM; nearly all actives have a fitted effect of over 55% in size
How it was run: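 Human lymphoblastoid LYMP2-013 cells, 2500/well, treated 24 h at 37 C in complete medium; viability as intracellular ATP by CellTiter-Glo luminescence after 30 min. AC50 from Hill fits of qHTS concentration-response.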

[8] = Cell Viability - LYMP2-015 (AID 971); further: nearly all actives have a fitted effect of over 55% in size
How it was run: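 LYMP2-015 human lymphoblastoid cells (2500/well) in complete medium, compound-treated 24 h at 37 C; viability read as cellular ATP by CellTiter-Glo luminescence after 30 min at room temperature. AC50 from Hill-equation fits of qHTS concentration-response data.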

[9] = Cell Viability - LYMP2-017 (AID 972); further: series mostly up to about 92 µM; nearly all actives have a fitted effect of over 55% in size
How it was run: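 LYMP2-017 human lymphoblastoid cells (2500/well) settled 5 hr at 37 C, then exposed to compound 24 hr at 37 C in complete medium. Viability taken as intracellular ATP by CellTiter-Glo luminescence after 30 min at RT; AC50 from Hill fits.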

[10] = Cell Viability - LYMP2-019 (AID 973); further: nearly all actives have a fitted effect of over 55% in size
How it was run: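 Human lymphoblastoid LYMP2-019 cells (2500/well) preincubated 5 h at 37 C, then treated 24 h at 37 C in complete medium. Viability by CellTiter-Glo ATP luminescence after 30 min at room temperature; AC50 from Hill fits.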

[11] = Cell Viability - LYMP2-021 (AID 974)
How it was run: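 Human lymphoblastoid LYMP2-021 cells, 2500/well in complete medium, treated 24 hours at 37 C. Intracellular ATP by CellTiter-Glo luminescence (30 min, RT); AC50 from Hill fits of concentration-response.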

[12] = Cell Viability - LYMP2-023 (AID 975)
How it was run: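 LYMP2-023 human lymphoblastoid cells, 2500/well, preincubated 5 hr at 37 C, then compound-treated 24 hr at 37 C in complete medium. CellTiter-Glo luminescence (ATP) after 30 min at room temperature; AC50 from Hill-equation fits; tetraoctylammonium bromide positive control.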

[13] = Cell Viability - LYMP2-025 (AID 976); further: series mostly up to about 92 µM
How it was run: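 Human lymphoblastoid LYMP2-025 cells, 2500/well, exposed 24 h at 37 C in complete medium in 1536-well qHTS. Viability as cellular ATP by CellTiter-Glo luminescence; AC50 from Hill fits of concentration-response data.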

[14] = Cell Viability - LYMP2-002 (AID 977); further: series mostly up to about 92 µM
How it was run: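 Luminescent ATP readout (CellTiter-Glo, 30 min room temperature) after 24 h compound exposure at 37 C of a human lymphoblastoid line, 2500 cells/well. AC50 values derived by standard Hill fitting of qHTS concentration-response data.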

[15] = Cell Viability - LYMP2-006 (AID 978); further: series mostly up to about 92 µM; nearly all actives have a fitted effect of over 60% in size
How it was run: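 Cells are seeded at 2500 per well and rested 5 hr at 37 C. Compounds are added across a concentration series for 24 hr at 37 C, after which ATP is quantified by luciferase luminescence.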

[16] = Cell Viability - LYMP2-007 (AID 979);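 further: cells exposed to compound for 24 h before reading; nearly all actives have a fitted effect of over 60% in size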
How it was run: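 Human lymphoblastoid LYMP2-007 cells (2500/well) preincubated 5 h at 37 C, then treated 24 h at 37 C in complete medium. Viability by CellTiter-Glo ATP luminescence after 30 min at room temperature; AC50 from Hill fits.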

[17] = Cell Viability - LYMP2-008 (AID 980); further: nearly all actives have a fitted effect of over 60% in size
How it was run: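 LYMP2-008 lymphoblastoid cells (2500/well) plated 5 h, then treated 24 h at 37 C in complete medium. Viability read as intracellular ATP by CellTiter-Glo luminescence after 30 min at room temperature; AC50 from Hill fits.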

[18] = Cell Viability - LYMP2-010 (AID 981); further: nearly all actives have a fitted effect of over 55% in size
How it was run: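 Human lymphoblastoid LYMP2-010 cells (2500/well) treated 24 h at 37 C in complete medium; viability read as intracellular ATP by CellTiter-Glo luminescence. AC50 from Hill fits of concentration-response data; tetraoctylammonium bromide positive control.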

[19] = Cell Viability - LYMP2-012 (AID 982)
[20] = Cell Viability - LYMP2-014 (AID 983); further: series mostly up to about 92 µM; nearly all actives have a fitted effect of over 50% in size
How it was run: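 LYMP2-014 human lymphoblastoid cells, 2500/well, treated 24 h at 37 C in complete medium; viability by CellTiter-Glo ATP luminescence after 30 min at room temperature. AC50 from Hill fits of qHTS concentration-response; tetraoctylammonium bromide positive control.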

Measured: Potency

C=CCc1ccc2c(c1)OCO2
inactive: [1] | [2] | [3] | [4] | [5] | [6] | [7] | [8] | [9] | [10] | [11] | [12] | [13] | [14] | [15] | [16] | [17] | [18] | [19] | [20]
